Measured values published in PubChem BioAssay (NCATS).
Results filed as inconclusive are left out. Active and inactive are the calls of the source. Calls come from the whole dose curve; as a rule, active = well fitted inhibition curve with a large enough effect; inconclusive = small, poorly fitted or top-dose-only effect; inactive = flat fitted curve, though single readings scatter. Residues, ends and D or L forms follow the SMILES beside them.

test system: CRL-7250; assay: qHTS assay to identify novel small-molecules to repurpose for Merkel cell carcinoma treatment (AID 1296009); settings: MCC and control cell lines, CellTiter-Glo viability, 72 h; at 44.8 µM (top of the series) unless noted; note: nearly all actives have a fitted effect of over 60% in size
Method in brief: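 CellTiter-Glo luminescence after 72 hr compound exposure at 37 degree celsius gave cell viability. Libraries NPC and MIPE were run as 8- and 11-point dose responses; RLUs normalized to DMSO (negative) and no-cell (cytotoxicity) controls.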

Q: How did the outcome turn out when `Cc1cc(OI)c(C(C)C)cc1-c1cc(C(C)C)c(OI)cc1C` was run?
A: inactive

Q: `CCOC(=O)O[C@]1(C(=O)OCCl)CC[C@H]2[C@@H]3CCC4=CC(=O)C=C[C@]4(C)[C@H]3[C@@H](O)C[C@@]21C` was tested. Which outcome did it give?
A: inactive

Q: How did the outcome turn out when `CCCCCCn1c(=O)c2c(ncn2C)n(C)c1=O` was run?
A: inactive

Q: `CCS(=O)(=O)CCn1c([N+](=O)[O-])cnc1C` was tested. Which outcome did it give?
A: inactive

Q: With `CO/N=C(/C(=O)N[C@@H]1C(=O)N2C(C(=O)OCOC(=O)C(C)(C)C)=C(C)CS[C@H]12)c1csc(N)n1` as the molecule, how does the outcome read?
A: inactive

Q: Which outcome does the source give for `OCc1ccc(Cl)cc1Cl` here?
A: inactive

Q: How did the outcome turn out when `C=CCN1C[C@H](C(=O)N(CCCN(C)C)C(=O)NCC)C[C@@H]2c3cccc4[nH]cc(c34)C[C@H]21` was run?
A: inactive

Q: Which outcome does the source give for `CCN(CC)CC#CCOC(=O)C(O)(c1ccccc1)C1CCCCC1` (stereo unspecified) here?
A: inactive

Q: With `CCCCCCCCCCC[C@@H](C[C@@H]1OC(=O)[C@H]1CCCCCC)OC(=O)[C@H](CC(C)C)NC=O` as the molecule, how does the outcome read?
A: inactive

Q: How did the outcome turn out when `CC(C)(C)NCC(O)COc1ccc(NC(=O)NC2CCCCC2)cc1` (stereo unspecified) was run?
A: inactive

Q: `CCO/C([O-])=N/c1c[n+](N2CCOCC2)no1` was tested. Which outcome did it give?
A: inactive

Q: With `COc1cc2c(Nc3ccc(Br)cc3F)ncnc2cc1OCC1CCN(C)CC1` as the molecule, how does the outcome read?
A: inactive

Q: With `NCCCCCC(=O)O` as the molecule, how does the outcome read?
A: inactive

Q: `COc1cc(O)cc(O)c1` was tested. Which outcome did it give?
A: inactive

Q: Which outcome does the source give for `CC(CCc1ccccc1)NCC(O)c1ccc(O)c(C(N)=O)c1` (stereo unspecified) here?
A: inactive

Q: `NS(=O)(=O)c1cc2c(cc1Cl)NC(C(Cl)Cl)NS2(=O)=O` (stereo unspecified) was tested. Which outcome did it give?
A: inactive

Q: With `NNC(=O)c1ccncc1` as the molecule, how does the outcome read?
A: inactive

Q: Which outcome does the source give for `CC1COc2c(N3CCN(C)CC3)c(F)cc3c(=O)c(C(=O)O)cn1c23` (stereo unspecified) here?
A: inactive

Q: Which outcome does the source give for `O=[N+]([O-])c1cncn1CCN1CCOCC1` here?
A: inactive

Q: How did the outcome turn out when `COc1c2occc2c(OC)c2c(=O)cc(C)oc12` was run?
A: inactive

Q: For `OC[C@H]1O[C@H](O[C@]2(CCl)O[C@H](CCl)[C@@H](O)[C@@H]2O)[C@H](O)[C@@H](O)[C@H]1Cl`, which outcome is on record?
A: inactive

Q: `CC(=O)OCC(=O)[C@@]1(O)[C@H](OC(C)=O)C[C@H]2[C@@H]3CCC4=CC(=O)C=C[C@]4(C)[C@@]3(F)[C@@H](O)C[C@@]21C` was tested. Which outcome did it give?
A: inactive

Q: `CCN(CC)C(C)CN1c2ccccc2Sc2ccccc21` (stereo unspecified) was tested. Which outcome did it give?
A: inactive

Q: How did the outcome turn out when `C/C(=N\O)[C@@H](C)NCC(C)(C)CN[C@H](C)/C(C)=N/O` was run?
A: inactive

Q: Which outcome does the source give for `COc1ccccc1OCC(O)CO` (stereo unspecified) here?
A: inactive

Q: Which outcome does the source give for `CC(=O)Nc1ccc(/C=N/NC(N)=S)cc1` here?
A: inactive

Q: With `NC(=O)N[C@@H](CCC(=O)O)C(=O)O` as the molecule, how does the outcome read?
A: inactive

Q: Which outcome does the source give for `Cc1ncc([N+](=O)[O-])n1CC(C)O` (stereo unspecified) here?
A: inactive

Q: `COC(=O)[C@H](Cc1ccccc1)NC(=O)[C@@H](N)CC(=O)O` (H-Asp-Phe-OMe) was tested. Which outcome did it give?
A: inactive

Q: `Cc1c(N(C)CS(=O)(=O)O)c(=O)n(-c2ccccc2)n1C` was tested. Which outcome did it give?
A: inactive

Q: With `NC(=O)NC1NC(=O)NC1=O` (stereo unspecified) as the molecule, how does the outcome read?
A: inactive

Q: Which outcome does the source give for `O=C(NC(Cc1cc(=O)[nH]c2ccccc12)C(=O)O)c1ccc(Cl)cc1` (stereo unspecified) here?
A: inactive

Q: How did the outcome turn out when `Nc1ncnc2c1ncn2[C@@H]1O[C@H](CO)[C@@H](O)[C@H]1O` was run?
A: inactive

Q: Which outcome does the source give for `CC(C)(Oc1ccc(Cl)cc1)C(=O)O` here?
A: inactive

Q: For `CC(=O)O[C@]1(C(C)=O)CC[C@H]2[C@@H]3C[C@H](C)C4=CC(=O)CC[C@]4(C)[C@H]3CC[C@@]21C`, which outcome is on record?
A: inactive

Q: For `CC[C@]12CCCN3CCc4c(n(c5ccccc45)[C@@](O)(C(=O)OC)C1)[C@@H]32`, which outcome is on record?
A: inactive
